# Laboratory results: the supplement of paper PMC10849652
# Targets with a hit are over-represented here; the source holds about 8,800 in all. About 0.5% of all pairs of compound and target were hits. A number with no mark means an inactive call.
# Compound: NCC(=O)Nc1ccc(-n2nc(C(F)(F)F)cc2-c2ccc3c(ccc4ccccc43)c2)cc1
# Assay: log2 fold change, soluble protein after heating vs DMSO (PISA); higher = thermal stabilisation; K562 lysate, 10 uM; active = over 0.2 and 3.5 SD of the protein, either way, in both replicates (recomputed)
# In short: (§1)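 Pellets of K562 cells were dounce-homogenised in PBS pH 7.4 with 1 mM MgCl2, and the crude extract was held at 1 mg/mL protein for a 30 min treatment with 10 μM compound. Aliquots were heated for 3 min over 48°C-58°C and pooled before NP-40 was added to 0.5% at 4°C. The supernatant from 21,000xg for 90 min was quantified by TMTpro 16plex LC-MS/MS with channel sums equalised. Values are reported from duplicates as log-two fold change in thermal stability relative to solvent controls.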
# Chain of UniProt Q14191 (Q14191 whole entry, looked up): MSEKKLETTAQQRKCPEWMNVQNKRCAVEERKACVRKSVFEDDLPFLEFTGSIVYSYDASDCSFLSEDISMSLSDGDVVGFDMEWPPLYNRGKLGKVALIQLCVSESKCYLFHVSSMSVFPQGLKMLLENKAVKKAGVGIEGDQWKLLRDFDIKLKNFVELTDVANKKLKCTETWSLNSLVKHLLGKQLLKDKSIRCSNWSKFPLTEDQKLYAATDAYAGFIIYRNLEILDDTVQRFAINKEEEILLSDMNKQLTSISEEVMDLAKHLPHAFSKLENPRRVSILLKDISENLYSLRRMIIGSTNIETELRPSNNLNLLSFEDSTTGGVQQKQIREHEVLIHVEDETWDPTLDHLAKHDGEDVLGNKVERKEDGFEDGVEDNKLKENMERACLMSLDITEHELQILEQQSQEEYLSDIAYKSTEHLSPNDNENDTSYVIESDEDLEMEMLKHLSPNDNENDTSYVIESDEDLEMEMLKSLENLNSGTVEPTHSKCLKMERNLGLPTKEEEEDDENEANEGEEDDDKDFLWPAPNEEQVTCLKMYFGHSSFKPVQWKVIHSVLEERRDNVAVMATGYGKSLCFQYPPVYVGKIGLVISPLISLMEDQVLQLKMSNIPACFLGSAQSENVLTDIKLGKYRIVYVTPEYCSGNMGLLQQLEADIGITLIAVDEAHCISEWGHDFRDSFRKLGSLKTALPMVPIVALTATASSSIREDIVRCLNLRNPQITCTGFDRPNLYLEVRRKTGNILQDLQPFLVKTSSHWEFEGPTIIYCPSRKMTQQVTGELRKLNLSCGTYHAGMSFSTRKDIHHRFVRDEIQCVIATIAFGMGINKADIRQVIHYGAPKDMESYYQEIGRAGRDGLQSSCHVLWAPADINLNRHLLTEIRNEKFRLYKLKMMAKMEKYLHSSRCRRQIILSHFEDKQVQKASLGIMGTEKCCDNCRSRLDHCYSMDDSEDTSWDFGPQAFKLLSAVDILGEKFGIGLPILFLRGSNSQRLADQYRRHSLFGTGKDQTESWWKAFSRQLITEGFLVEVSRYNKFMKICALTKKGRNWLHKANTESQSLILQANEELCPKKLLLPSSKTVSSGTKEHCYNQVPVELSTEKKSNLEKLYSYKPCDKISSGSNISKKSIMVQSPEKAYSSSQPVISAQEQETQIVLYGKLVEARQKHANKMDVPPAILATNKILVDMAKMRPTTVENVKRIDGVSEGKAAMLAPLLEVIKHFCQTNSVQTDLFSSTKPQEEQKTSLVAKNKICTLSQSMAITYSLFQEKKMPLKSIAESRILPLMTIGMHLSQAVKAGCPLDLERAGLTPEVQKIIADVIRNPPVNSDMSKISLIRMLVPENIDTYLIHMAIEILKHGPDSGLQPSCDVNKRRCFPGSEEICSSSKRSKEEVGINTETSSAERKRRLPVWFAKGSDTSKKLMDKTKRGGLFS
# Chain of UniProt Q96K21 (Q96K21 whole entry, looked up): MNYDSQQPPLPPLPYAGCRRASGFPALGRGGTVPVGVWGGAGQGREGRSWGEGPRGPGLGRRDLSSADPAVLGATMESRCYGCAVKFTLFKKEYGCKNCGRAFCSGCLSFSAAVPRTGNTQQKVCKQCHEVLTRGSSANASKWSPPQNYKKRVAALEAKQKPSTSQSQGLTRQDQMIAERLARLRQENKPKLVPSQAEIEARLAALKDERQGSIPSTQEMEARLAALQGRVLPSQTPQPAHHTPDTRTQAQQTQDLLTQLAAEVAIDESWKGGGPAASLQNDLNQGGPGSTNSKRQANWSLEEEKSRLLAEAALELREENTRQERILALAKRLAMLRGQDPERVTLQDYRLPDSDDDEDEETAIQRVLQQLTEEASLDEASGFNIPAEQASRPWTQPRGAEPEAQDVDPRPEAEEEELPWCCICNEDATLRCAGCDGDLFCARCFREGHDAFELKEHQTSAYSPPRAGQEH
# Chain of UniProt Q96AX1 (Q96AX1 whole entry, looked up): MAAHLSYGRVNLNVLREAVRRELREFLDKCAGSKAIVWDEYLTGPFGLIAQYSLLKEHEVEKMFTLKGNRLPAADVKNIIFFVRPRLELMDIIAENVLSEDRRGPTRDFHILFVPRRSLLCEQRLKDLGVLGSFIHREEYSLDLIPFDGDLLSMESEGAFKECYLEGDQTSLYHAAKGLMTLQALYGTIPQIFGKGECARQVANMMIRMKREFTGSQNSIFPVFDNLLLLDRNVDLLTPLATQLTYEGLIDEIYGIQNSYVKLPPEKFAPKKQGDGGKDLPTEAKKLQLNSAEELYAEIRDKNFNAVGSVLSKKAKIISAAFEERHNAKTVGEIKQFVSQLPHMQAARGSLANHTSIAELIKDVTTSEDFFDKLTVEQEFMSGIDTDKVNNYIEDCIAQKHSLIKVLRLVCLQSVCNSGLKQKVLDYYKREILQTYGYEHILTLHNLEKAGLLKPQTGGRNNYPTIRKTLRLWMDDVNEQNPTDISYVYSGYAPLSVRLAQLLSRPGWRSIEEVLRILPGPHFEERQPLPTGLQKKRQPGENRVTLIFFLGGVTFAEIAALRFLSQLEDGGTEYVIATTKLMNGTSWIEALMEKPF
# Chain of UniProt Q86WB0 (Q86WB0 whole entry, looked up): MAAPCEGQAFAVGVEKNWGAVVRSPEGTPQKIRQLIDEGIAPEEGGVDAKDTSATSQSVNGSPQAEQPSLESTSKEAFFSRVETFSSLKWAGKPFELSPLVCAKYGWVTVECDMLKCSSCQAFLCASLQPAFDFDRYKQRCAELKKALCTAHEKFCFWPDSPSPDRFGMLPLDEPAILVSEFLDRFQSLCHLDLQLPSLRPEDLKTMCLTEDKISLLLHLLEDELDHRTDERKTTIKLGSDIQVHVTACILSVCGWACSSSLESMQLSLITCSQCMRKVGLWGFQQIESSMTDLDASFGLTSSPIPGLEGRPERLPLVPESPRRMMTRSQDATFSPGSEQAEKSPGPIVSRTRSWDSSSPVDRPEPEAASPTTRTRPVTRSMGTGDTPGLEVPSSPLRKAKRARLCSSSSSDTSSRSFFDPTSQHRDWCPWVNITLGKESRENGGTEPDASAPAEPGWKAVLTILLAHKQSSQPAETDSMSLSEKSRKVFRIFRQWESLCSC
# Chain of UniProt Q96GY0 (Q96GY0 whole entry, looked up): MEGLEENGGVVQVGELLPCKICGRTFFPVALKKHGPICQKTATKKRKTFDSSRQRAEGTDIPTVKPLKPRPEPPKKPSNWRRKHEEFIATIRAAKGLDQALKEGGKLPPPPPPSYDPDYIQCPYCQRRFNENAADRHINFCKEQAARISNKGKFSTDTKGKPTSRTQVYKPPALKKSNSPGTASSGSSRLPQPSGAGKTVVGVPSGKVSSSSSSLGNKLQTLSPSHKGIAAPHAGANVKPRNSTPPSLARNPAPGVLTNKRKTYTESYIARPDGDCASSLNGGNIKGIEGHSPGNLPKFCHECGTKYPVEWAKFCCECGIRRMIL
# Chain of UniProt P40818 (P40818 whole entry, looked up): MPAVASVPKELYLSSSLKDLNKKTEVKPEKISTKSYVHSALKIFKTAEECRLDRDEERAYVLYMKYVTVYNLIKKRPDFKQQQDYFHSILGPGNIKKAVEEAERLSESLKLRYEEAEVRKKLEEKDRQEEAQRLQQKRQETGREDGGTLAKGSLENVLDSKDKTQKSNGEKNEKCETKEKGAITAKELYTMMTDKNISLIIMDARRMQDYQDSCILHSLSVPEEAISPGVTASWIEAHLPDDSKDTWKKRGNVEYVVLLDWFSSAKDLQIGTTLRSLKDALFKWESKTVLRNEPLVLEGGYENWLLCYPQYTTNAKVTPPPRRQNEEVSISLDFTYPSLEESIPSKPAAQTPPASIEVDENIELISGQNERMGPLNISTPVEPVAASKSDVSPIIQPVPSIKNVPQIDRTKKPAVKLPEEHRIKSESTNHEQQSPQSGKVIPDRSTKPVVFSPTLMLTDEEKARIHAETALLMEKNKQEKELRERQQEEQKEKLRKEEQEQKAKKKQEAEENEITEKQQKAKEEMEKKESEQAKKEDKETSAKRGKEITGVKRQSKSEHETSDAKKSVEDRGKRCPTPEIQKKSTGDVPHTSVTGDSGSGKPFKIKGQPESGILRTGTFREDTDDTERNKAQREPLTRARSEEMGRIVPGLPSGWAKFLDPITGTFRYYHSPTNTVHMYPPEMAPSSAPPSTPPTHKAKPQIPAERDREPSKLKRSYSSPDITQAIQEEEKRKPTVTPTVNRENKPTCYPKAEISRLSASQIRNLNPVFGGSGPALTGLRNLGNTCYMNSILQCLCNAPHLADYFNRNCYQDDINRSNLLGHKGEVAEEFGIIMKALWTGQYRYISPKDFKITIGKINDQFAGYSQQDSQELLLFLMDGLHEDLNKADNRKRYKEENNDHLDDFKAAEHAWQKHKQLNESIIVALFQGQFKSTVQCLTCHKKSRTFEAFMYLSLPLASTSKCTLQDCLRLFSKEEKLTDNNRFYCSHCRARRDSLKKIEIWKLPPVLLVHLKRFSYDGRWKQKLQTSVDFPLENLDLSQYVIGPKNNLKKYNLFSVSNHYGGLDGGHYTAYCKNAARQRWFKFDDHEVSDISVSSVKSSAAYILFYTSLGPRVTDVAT
# Chain of UniProt Q9BZI7 (Q9BZI7 whole entry, looked up): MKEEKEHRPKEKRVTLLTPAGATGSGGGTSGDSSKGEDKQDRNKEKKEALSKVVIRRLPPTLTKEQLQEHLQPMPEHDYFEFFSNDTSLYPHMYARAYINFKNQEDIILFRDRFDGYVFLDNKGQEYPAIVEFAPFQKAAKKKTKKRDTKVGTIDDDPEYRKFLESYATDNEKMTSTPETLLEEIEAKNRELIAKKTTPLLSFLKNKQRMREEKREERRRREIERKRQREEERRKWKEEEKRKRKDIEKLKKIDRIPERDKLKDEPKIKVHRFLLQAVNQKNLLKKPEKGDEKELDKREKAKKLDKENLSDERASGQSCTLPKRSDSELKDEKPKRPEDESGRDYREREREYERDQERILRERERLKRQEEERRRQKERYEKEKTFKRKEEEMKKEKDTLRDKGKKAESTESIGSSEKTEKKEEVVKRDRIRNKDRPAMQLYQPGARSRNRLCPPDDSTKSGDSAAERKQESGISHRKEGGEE
row,Target,log2 fold change
1,VASP (UniProt P50552),0.035
2,ZC2HC1A (UniProt Q96GY0),0.104
3,VARS (UniProt P26640),0.006
4,YME1L1 (UniProt Q96TA2),-0.001
5,VPS4A (UniProt Q9UN37),-0.026
6,USP8 (UniProt P40818),0.012
7,XAB2 (UniProt Q9HCS7),-0.012
8,ZNF217 (UniProt O75362),0
9,VPS18 (UniProt Q9P253),-0.016
10,VPS37B (UniProt Q9H9H4),0.029
11,USE1 (UniProt Q9NZ43),-0.113
12,UPF3B (UniProt Q9BZI7),0.022
13,WDR7 (UniProt Q9Y4E6),-0.01
14,WDHD1 (UniProt O75717),-0.011
15,VPS72 (UniProt Q15906),0.11
16,VPS39 (UniProt Q96JC1),0.009
17,USP10 isoform 2 (UniProt Q14694),0.022
18,ZFYVE19 (UniProt Q96K21),0.026
19,ZNF593 (UniProt O00488),-0.029
20,WRN (UniProt Q14191),0.003
21,ZZEF1 (UniProt O43149),0.02
22,USP16 (UniProt Q9Y5T5),0.019
23,VPS33A (UniProt Q96AX1),0.011
24,WRNIP1 (UniProt Q96S55),-0.011
25,WRB (UniProt O00258),0.082
26,YWHAQ (UniProt P27348),-0.047
27,XPO6 (UniProt Q96QU8),-0.034
28,ZC3HC1 (UniProt Q86WB0),0.021
29,WDR41 (UniProt Q9HAD4),-0.017
30,ZMYND8 isoform 19 (UniProt Q9ULU4),0.059

# Compound: O=C(CCCCCCC(=O)Nc1ccccc1)NO [vorinostat]
# Assay: as above
# In short: as §1
row,Target,log2 fold change
1,VASP (UniProt P50552),0.015
2,ZC2HC1A (UniProt Q96GY0),-0.066
3,VARS (UniProt P26640),-0.275 (active)
4,YME1L1 (UniProt Q96TA2),0.04
5,VPS4A (UniProt Q9UN37),-0.356 (active)
6,USP8 (UniProt P40818),-0.324 (active)
7,XAB2 (UniProt Q9HCS7),-0.259 (active)
8,ZNF217 (UniProt O75362),-0.301 (active)
9,VPS18 (UniProt Q9P253),-0.386 (active)
10,VPS37B (UniProt Q9H9H4),-0.349 (active)
11,USE1 (UniProt Q9NZ43),-0.029
12,UPF3B (UniProt Q9BZI7),0.075
13,WDR7 (UniProt Q9Y4E6),-0.236 (active)
14,WDHD1 (UniProt O75717),-0.259 (active)
15,VPS72 (UniProt Q15906),-0.401 (active)
16,VPS39 (UniProt Q96JC1),-0.194
17,USP10 isoform 2 (UniProt Q14694),-0.294 (active)
18,ZFYVE19 (UniProt Q96K21),0.105
19,ZNF593 (UniProt O00488),0.191
20,WRN (UniProt Q14191),-0.282 (active)
21,ZZEF1 (UniProt O43149),-0.263 (active)
22,USP16 (UniProt Q9Y5T5),-0.272 (active)
23,VPS33A (UniProt Q96AX1),-0.222 (active)
24,WRNIP1 (UniProt Q96S55),-0.521 (active)
25,WRB (UniProt O00258),0.131
26,YWHAQ (UniProt P27348),-0.052
27,XPO6 (UniProt Q96QU8),-0.401 (active)
28,ZC3HC1 (UniProt Q86WB0),-0.368 (active)
29,WDR41 (UniProt Q9HAD4),-0.284 (active)
30,ZMYND8 isoform 19 (UniProt Q9ULU4),-0.224 (active)
